# An excerpt weighted towards active compounds, which were near 3.7% of everything screened.
# Bead autofluor = compound fluorescence in toxin protease inhibitor counterscreen; actives 3.1% (n = 360,000); fluorescence intensity (test concentration not listed); compound autofluorescence counterscreen, microsphere flow cytometry; active compounds read high; in the data active = fluorescence intensity above about 16000; inconclusive = no clear call, values can overlap the other calls
# BoNT-A LC inh2 = inhibitors of Botulinum neurotoxin A light chain protease; actives 0.17% (n = 360,000); inhibition, % at 10 µM; multiplex microsphere protease substrate cleavage, flow cytometry; note: plate controls were buffer without enzyme for full effect and enzyme alone for no effect
# MazF activator = MazEF (E. coli) toxin RNase activation. P0AE70. FAM/BHQ RNA-DNA oligo cleavage fluorescence, 5 h. activation, % at 20 µM. actives 0.32% (n = 350,000); in the data active = activation above about 50%
# BoNT-F LC inh = inhibitors of Botulinum neurotoxin F light chain protease. inhibition, % at 10 µM. actives 0.22% (n = 360,000). AID 588497. Multiplex microsphere protease cleavage assay, flow cytometry; in the data active = inhibition above about 35%, passing the limit was not always enough; inconclusive = no clear call, values can overlap the other calls; note: plate controls were buffer without enzyme for full effect and enzyme alone for no effect
# Anthrax LF inh2 = anthrax lethal factor protease inhibition | inhibition, % at 10 µM | multiplex microsphere protease cleavage assay, LF | AID 588501 | actives 0.12% (n = 360,000) | P15917; note: plate controls were buffer without enzyme for full effect and enzyme alone for no effect
# * = called active by the depositor; ? = inconclusive; / = not tested or not shown. Cut-off read from the data, not from the text of the source, unless noted: active = inhibition above about 30%; inconclusive = no clear call, values can overlap the other calls; inactive = below that.
SMILES,Bead autofluor,BoNT-A LC inh2,MazF activator,BoNT-F LC inh,Anthrax LF inh2
CSCCC(NC(=O)c1cncc(Br)c1)C(=O)O (stereo not given),20225*,8,-8,7,-6
COc1ccc(OC)c(NC(=O)c2sc3nc(Cc4ccccc4)cc(C(F)(F)F)c3c2N)c1,20176*,1,0,0,1
NNC(=O)c1ccccc1CO,/,/,6,/,/
O=c1c2c3c(sc2n2cnnc2n1CCc1ccccc1)CCCC3,16649*,-2,4,-2,-4
CCN(CC)CCCOc1nc(C)nc2c1oc1ccccc12,23099*,0,8,-1,2
O=C(Nc1ccccn1)N1CCOCC1,20658*,-3,5,-5,0
CCOC(=O)c1cccc(NC(=O)/C=C/c2cccc([N+](=O)[O-])c2)c1,19203*,0,-2,2,-1
Cc1cc(C)c(S(=O)(=O)N/N=C/c2ccc([N+](=O)[O-])o2)c(C)c1,5198,2,-7,-4,2
CCOC(=O)c1cccc(NC(=O)c2ccco2)c1,23498*,?,3,-4,1
CCOC(=O)c1cc(NC(=O)N(C(C)C)C(C)C)c(C)nc1C,16634*,-1,2,-5,-2
Cc1cc(S(=O)(=O)Nc2nc(CN3CCOCC3)nc3sc4c(c23)CCC4)cc(C)c1C,/,/,1,/,/
COC(=O)Cn1ccc(-c2ccc(Cl)cc2)c(C#N)c1=O,4288,-2,1,-8,0
COc1cccc(C(=O)Nc2cccc(NC(C)=O)c2)c1,11178,0,31,-4,-2
Cc1c(C(=O)Nc2ccncc2)oc2c1C(=O)CC(C)(C)C2,19786*,?,2,5,1
CN1C=CC=C/C1=C1/SC(=S)N(Cc2ccccc2)C1=O,2495,0,3,0,0
COc1ccc(CNC(=O)CCc2c(C)nc3ncnn3c2C)cc1,/,/,1,/,/
CCOc1ncccc1C(=O)Nc1nnc(C2CC2)s1,5353,0,12,0,3
O=C(Nc1ccc2c(c1)OCCO2)c1cc2sccc2n1Cc1ccccc1,3781,1,-8,14,1
C=CCNC(=O)C(=O)NCC1CCCN1S(=O)(=O)c1cccs1 (stereo not given),7537,0,2,-4,2
COc1ccc(/C=C/C(=O)Nc2ccccc2C(=O)N2CCCC2)cc1,8637,0,-3,2,1
CCc1ccc(-c2cn3c(n2)SCC3)cc1,2454,0,-6,0,1
COc1cc(S(=O)(=O)N2CCN(c3ccccc3)CC2)ccc1Cl,5945,0,12,2,-3
CCOC(=O)c1oc2nc(CC(C)C)c3c(c2c1N)CCC3,20183*,-1,8,2,-3
Cc1ccccc1CNC(=O)c1ccccc1SCC(=O)NCc1ccco1,?,0,2,0,0
O=C(C(=O)N1CCOCC1)c1cn(CC(=O)N2CCCCC2)c2ccccc12,4607,-1,7,3,0
SMILES,Bead autofluor,BoNT-A LC inh2,MazF activator,BoNT-F LC inh,Anthrax LF inh2
CCOc1ccc(CCNC(=O)c2cccc(N3CCCC3=O)c2)cc1OCC,8911,0,9,-3,-7
O=C(/C=C/c1ccccc1)NCCC1=CCCCC1,2556,0,4,-5,2
NC(=O)C1CC(=O)N(CCc2ccc(F)cc2)C1 (stereo not given),3506,4,1,7,-1
CCOc1ccc(CNC(=O)C2CCN(c3nnc(C)c4c(C)n(-c5ccc(C)cc5)nc34)CC2)cc1,17592*,-5,11,10,5
CN1OC[C@@H]2CN(S(=O)(=O)c3ccccc3)[C@H](c3ccc(N4CCCCC4)cc3)C[C@@H]21,5421,-1,/,6,-1
CC(C)n1cc(/C=C2\NC(=O)N(c3cccc(Cl)c3)C2=O)c2ccccc21,19627*,?,4,-1,-3
CSCCC(NC(=O)COc1ccccc1)C(=O)N1CCCC(C(F)(F)F)C1 (stereo not given),?,-1,-1,7,3
Cn1c(/C(C#N)=C(\O)c2ccc(Br)s2)nc2ccccc21,5363,2,11,2,0
c1ccc(-c2nn[nH]n2)cc1,4346,?,5,?,-14
NC(=O)COC(=O)CCCc1nc2ccccc2s1,21657*,2,1,1,-2
COc1ccc(Br)cc1C(=O)Nc1ccccc1N1CCCC1,6629,-2,-1,-14,-1
CCOc1ccc(C(=O)Nc2ccccc2-c2ccccc2)cc1Cl,17980*,6,1,6,-7
COc1ccc(-c2[nH]nc3c2C(c2ccccc2OC(=O)N2CCOCC2)C(C#N)=C(N)O3)cc1 (stereo not given),20595*,0,4,0,-1
CC1CCN(C(=O)c2ccc(NS(C)(=O)=O)cc2)CC1,19949*,?,-9,0,1
CCNc1ccc(S(=O)(=O)N(C)C)cc1NCC(=O)Nc1ccccc1F,2492,0,22,-5,-1
COc1ccc(OC)c(NC(=O)c2ccccc2SC)c1,16141*,0,9,-3,0
CCCCNS(=O)(=O)c1cc2c3c(c1)CCN3C(=O)CC2,4487,-1,4,-2,-3
COC1C(OC(=O)c2ccc(C)[nH]2)C(O)C(Oc2ccc3c(O)c(NC(=O)c4ccc(O)c(CC=C(C)C)c4)c(=O)oc3c2Cl)OC1(C)C (stereo not given),4283,0,55*,-1,-4
CC(=O)Nc1ccc(CN2CCN(c3cccc(C(F)(F)F)c3)CC2)cc1,17158*,-2,9,-3,-2
COc1cc2[nH]c(=S)n(Cc3cccs3)c(=O)c2cc1OC,4424,-1,-11,0,-1
N=Cc1c(O)n(-c2cccc(Cl)c2)c(=O)[nH]c1=O,23754*,-1,6,-2,-2
Cc1cnn(-c2nc(-c3cccs3)cc(C(F)(F)F)n2)c1,23064*,2,7,0,0
CN(Cc1ccc(Cl)cc1)C(c1cc2ccccc2o1)c1nnnn1C(C)(C)C (stereo not given),6168,0,/,-6,5
Cc1cccc(C(=O)Nc2ccccc2NC(=O)c2cccc(C)c2)c1,3471,-3,3,7,1
O=C(CSc1nc2cc3ccccc3cc2[nH]1)Nc1ccc(F)cc1,23788*,?,6,1,-1
CN(C)c1ccc(/C=N/NC(=O)c2cnc3ccccc3c2)cc1,3550,2,190*,10,4
O=C(NC(=S)Nc1cccc2[nH]ncc12)c1ccccc1,4477,-2,-3,-9,-4
